Source: PubChem BioAssay (NCATS)
Records with an inconclusive call do not appear. Active and inactive are the calls of the source. The call rests on the fitted dose curve; in most records, active means well fitted curve in the direction sought with a large enough effect; inconclusive means small, poorly fitted or top-dose-only effect, or another doubt; inactive means no such curve, though single readings can be large; an effect the other way counts as inactive or inconclusive.

Legend:
[1] = qHTS to identify inhibitors of the type 1 interferon - major histocompatibility complex class I in skeletal muscle: primary screen against the NCATS LOPAC collection (AID 1347405);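 further: human myoblasts with HiBiT tag on endogenous HLA-B stimulated by IFN-beta; lytic HiBiT luminescence reporting HLA-B protein level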
Procedure, shortened: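 First, engineered myoblasts carrying HLA-B-HiBiT were seeded in medium lacking dexamethasone with 4 ng/ml IFN-beta. After 1 hr, compounds were pinned in (top 46 uM final, 7 points). After 24 hrs at 37 C, luminescence was measured following 10 min lysis.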

[2] = qHTS for inhibitors of adenylyl cyclases using a fission yeast platform: a pilot screen against the NCATS LOPAC library (AID 1347410)
Procedure, shortened: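 Growth medium went into the plates first, then compounds were pinned (final up to 57 µM), then CHP2027 yeast were added. Plates were incubated overnight (18 h) at 30C in the dark, and GFP was measured by laser scanning cytometry.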

[3] = Validation qHTS assay for inhibitors of Activation Induced Cytidine Deaminase (AID): UDG Counterscreen signal (AID 1347427)
Procedure, shortened: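 Fluorescence at 560 nm excitation, 665 nm emission reports UDG signal after 250 mM NaOH (2x) addition and 30 min. Enzymes (AID 1 uM, UDG 2 U/mL, at 4/3x) preincubated 10 min with compound, then 4 h with 4x 250 nM DJC20/DJC23 substrate at room temperature.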

[4] = target: Single-stranded DNA cytosine deaminase (Homo sapiens) (UniProt Q9GZX7); experiment: Validation qHTS assay for inhibitors of Activation Induced Cytidine Deaminase (AID): AID signal (AID 1347429)
Procedure, shortened: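 Steps: dispense AID with UDG; pin-transfer compound up to 114 uM final; add DJC20/DJC23 substrate and hold 4 hr at room temperature; add NaOH, hold 30 min; read FRET signal (540/590 nm).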

[5] = Primary qHTS for inhibitors of La Crosse Virus (LACV) - induced cell death in SH-SY5Y cells (AID 1508616);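 further: top concentration of the series differs between compounds; higher means more rescue of cells from virus-induced death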
Procedure, shortened: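 SH-SY5Y, 6000 cells/well; cpd via pin tool in DMSO; LACV 0.01 MOI; 6 d 37C 5% CO2; ATPLite, 5 min RT; luminescence normalized to ±virus DMSO controls.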

Measured: Potency

Sequence of Single-stranded DNA cytosine deaminase (Homo sapiens) (Q9GZX7 whole entry, looked up): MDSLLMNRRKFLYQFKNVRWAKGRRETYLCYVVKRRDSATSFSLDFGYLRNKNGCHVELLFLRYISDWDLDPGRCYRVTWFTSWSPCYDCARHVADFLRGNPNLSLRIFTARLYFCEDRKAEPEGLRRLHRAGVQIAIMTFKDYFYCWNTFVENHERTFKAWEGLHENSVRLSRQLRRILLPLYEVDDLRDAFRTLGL

CC(C)(C)c1ccc(/C=C/C(=O)Nc2ccc3c(c2)OCCO3)cc1
inactive: all assays above

CNc1cc(NS(=O)(=O)c2ccc(N)cc2)nc(NC)n1
inactive: all assays above

CC(C)(C)c1cc(/C=C(\C#N)C(N)=S)cc(C(C)(C)C)c1O
inactive: all assays above

O=C(O)C1=CCCNC1
inactive: all assays above

NC[C@@H]1O[C@H](c2ccccc2)Cc2c1ccc(O)c2O
inactive: all assays above

CN1CCc2cc(Cl)c(O)cc2[C@@H](c2ccccc2)C1
inactive: all assays above

CC[N+](CC)(CC)CC(=O)Nc1c(C)cccc1C
inactive: all assays above

O=c1onc2cnc3ccccc3n12
inactive: all assays above

CC(C)C[C@H](NC(=O)[C@H](O)[C@H](N)Cc1ccccc1)C(=O)O
inactive: all assays above

CC(C)C[C@H](NC(=O)C1OC1C(=O)O)C(=O)NCCCCN=C(N)N (stereo not given in full)
inactive: all assays above

CC(C)NC[C@H](O)COc1ccc(CC(N)=O)cc1
inactive: all assays above

O=c1ccc2c(OCCCCc3ccccc3)c3ccoc3cc2o1
inactive: all assays above

OCC1NCC(O)C(O)C1O (stereo not given)
inactive: all assays above

O=C(O)c1ccccc1Nc1ccccc1
inactive: all assays above

NC1(C(=O)O)CCc2cc(C(=O)O)ccc21 (stereo not given)
inactive: all assays above

COc1ccc2c(c1)c(CC(=O)O)c(C)n2C(=O)c1ccccc1
inactive: all assays above

c1ccc(C(NCCNC(c2ccccc2)c2ccccc2)c2ccccc2)cc1
inactive: all assays above

CSc1nc(N)c2ncn([C@@H]3O[C@H](COP(=O)(O)OP(=O)(O)O)C(O)[C@H]3O)c2n1 (stereo not given in full)
inactive: all assays above

Oc1ccc(Cn2cc[nH]c2=S)cc1
inactive: all assays above

Nc1nc2[nH]c(=O)cnc2c(=O)[nH]1
inactive: all assays above

Nn1nnc2ccccc21
inactive: all assays above

CCSC(=N)N
inactive: all assays above

O=C1C2C=CC=CC2=NC(=S)N1CCN1CCC(=C(c2ccc(F)cc2)c2ccc(F)cc2)CC1 (stereo not given)
inactive: all assays above

NCCCCN=C(N)N
inactive: all assays above

CC(N)(Cc1ccc(O)c(O)c1)C(=O)O (stereo not given)
inactive: all assays above

N[C@H]1CONC1=O
inactive: all assays above

Cc1ccc([N+](=O)[O-])cc1S(=O)(=O)N(C)C
inactive: all assays above

Cc1nc2c(OCc3ccccc3)cccn2c1CC#N
inactive: all assays above

O=C(O)c1cccnc1C(=O)O
inactive: all assays above

COCc1nc2c([nH]1)c(=O)n(C)c(=O)n2CC(C)C
inactive: all assays above

CCCCCC[C@@H]([C@@H](C)O)n1cnc2c(N)ncnc21
inactive: all assays above

C[C@@H](NCCc1ccc(O)cc1)[C@@H](O)c1ccc(O)cc1
inactive: all assays above

C/C(=C\c1ccc(C(=O)O)cc1)c1ccc2c(c1)C(C)(C)CCC2(C)C
inactive: all assays above

CO/N=C(\C(=O)N[C@@H]1C(=O)N2C(C(=O)O)=C(CSc3nc(=O)c(O)nn3C)CSC12)c1csc(N)n1 (stereo not given in full)
inactive: all assays above

CSC(=N)N
inactive: all assays above

COC1(C2=NCCN2)COc2ccccc2O1 (stereo not given)
inactive: all assays above

COc1ccc(-c2ccc(N)[n+](CCCC(=O)O)n2)cc1
inactive: all assays above
